Bioassay records as filed in PubChem BioAssay.
TRPV1 ag = HTS Assay for Compounds that Act as Agonists of the Vanilloid Receptor 1. Transient receptor potential cation channel subfamily V member 1 (Homo sapiens), Q8NER1. TRPV1-expressing cells, Fluo-8 calcium influx, agonist mode. activation, % at 8.33 µM. 0.19% of 320,000 active. AID 540275, 2011; in the data active means activation above about 80%; inconclusive means between about 30% and that limit; further: 0% is about no effect
Target sequence (Q8NER1 whole entry, looked up): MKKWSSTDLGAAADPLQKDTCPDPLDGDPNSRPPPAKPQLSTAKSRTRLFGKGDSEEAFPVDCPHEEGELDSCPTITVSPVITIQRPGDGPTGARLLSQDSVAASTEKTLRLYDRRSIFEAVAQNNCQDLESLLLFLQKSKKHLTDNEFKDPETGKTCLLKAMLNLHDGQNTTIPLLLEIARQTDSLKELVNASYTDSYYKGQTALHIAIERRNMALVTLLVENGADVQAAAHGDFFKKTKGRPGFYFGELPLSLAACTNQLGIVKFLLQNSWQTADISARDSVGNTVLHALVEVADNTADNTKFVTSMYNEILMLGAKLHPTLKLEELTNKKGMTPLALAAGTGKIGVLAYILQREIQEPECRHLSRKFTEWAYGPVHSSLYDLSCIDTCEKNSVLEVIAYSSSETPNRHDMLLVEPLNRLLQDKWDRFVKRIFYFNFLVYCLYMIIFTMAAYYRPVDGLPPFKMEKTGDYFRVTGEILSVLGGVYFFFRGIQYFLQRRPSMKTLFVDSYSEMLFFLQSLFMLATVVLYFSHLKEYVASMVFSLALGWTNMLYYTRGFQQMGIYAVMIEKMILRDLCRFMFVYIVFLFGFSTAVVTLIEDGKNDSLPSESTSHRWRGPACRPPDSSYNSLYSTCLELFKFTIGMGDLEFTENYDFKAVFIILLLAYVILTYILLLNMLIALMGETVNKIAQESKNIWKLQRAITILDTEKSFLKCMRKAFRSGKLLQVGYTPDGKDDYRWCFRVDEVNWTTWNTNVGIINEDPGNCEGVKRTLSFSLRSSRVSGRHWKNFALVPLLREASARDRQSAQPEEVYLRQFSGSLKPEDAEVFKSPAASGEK
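Cells expressing TRPV1 were dye-loaded with Fluo-8 and read kinetically: 10 s baseline, 3 min after compound (agonist portion), then 2 min after EC20 capsaicin (allosteric enhancer portion). Calcium-bound dye fluorescence at 480/520 nm.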
hERG WT inh = qHTS for Inhibitors of KCHN2 3.1: Wildtype qHTS; Voltage-gated inwardly rectifying potassium channel KCNH2 (Homo sapiens), Q12809; U2OS, BacMam KCNH2, thallium flux FluxOr; hits give low values; activity change, % at 1.84 µM; 0.37% of 340,000 active; AID 720551, 2013;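 active means maximum activity change below -70%; inconclusive means maximum activity change between -70% and -50%; inactive means maximum activity change above -50%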; further: on the % scale 0 is the no-effect control and ±100 the full control effect
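U2OS cells transduced with wild-type KCNH2 virus are loaded with FluxOr dye for 45 min, and thallium flux is measured in kinetic reads before and after stimulation buffer. Rate constants are normalized to DMSO controls.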
TRPV1 potentiator = HTS Assay for Compounds that Act as Potentiators of the Vanilloid Receptor 1; TRPV1-expressing cells, Fluo-8 calcium influx, capsaicin EC20 potentiation; 0.02% of 320,000 active; potentiation, % at 8.33 µM; AID 540277, 2011; in the data active means potentiation above about 80%; inconclusive means between about 30% and that limit; further: 0% is about no effect
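Cells expressing TRPV1 were dye-loaded with Fluo-8 and read kinetically: 10 s baseline, 3 min after compound (agonist portion), then 2 min after EC20 capsaicin (allosteric enhancer portion). Calcium-bound dye fluorescence at 480/520 nm.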
KCNH2 3.1 block = qHTS for Inhibitors of KCHN2 3.1: Mutant qHTS; Potassium voltage-gated channel subfamily H member 2, brain isoform KCNH2 3.1 (human); U2OS KCNH2 3.1, thallium flux FluxOr; hits give low values; AID 720553, 2013; 0.95% of 340,000 active; activity change, % (tested at about 1.8 µM);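 active means maximum activity change below -70%; inconclusive means maximum activity change from -70% to -50%; inactive means maximum activity change above -50%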;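 further: thallium influx rate constant from kinetic fluorescence after stimulation buffer; on the % scale 0 is the no-effect control and ±100 the full control effect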
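Virally transduced U2OS (3.1 isoform, 4 h infection in dark at RT) → overnight 37 C → FluxOr + Red40 in HBSS/HEPES, 45 min → stimulation buffer, 2 min kinetic read → rate constant vs DMSO controls.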
* marks the source's active call; other numbers are inactive results; i = inactive; u = inconclusive; x = no result given. A selection: hits, their analogues and other compounds. The true share with any hit is near 1.2%.

SMILES	TRPV1 ag	hERG WT inh	TRPV1 potentiator	KCNH2 3.1 block
CCc1nnc(NC(=O)CN2CCC(O)(c3ccccc3OC)CC2)s1	1	-10	0	5
CN(C)CCCN(C(=O)c1ccc2c(c1)CCCC2)c1nc2ccc(F)cc2s1	3	u	-3	-72*
Cc1ccc(NC(=S)NCCc2c[nH]c3ccccc23)c(C)c1	u	22	-6	-91*
O=C(CCCCn1cnc2c(=S)nc[nH]c21)Nc1ccc(C(=O)O)c(O)c1	x	-5	x	6
CCOC(=O)c1ccc(NC(=O)Nc2ccc3c(c2)OCCO3)cc1	4	-76*	-16	25
CC(=O)Nc1cc(C(=O)CSc2nnc(C3CC3)n2C2CC2)ccc1O	0	1	-2	-6
Cc1nonc1CN(C)C(=O)CC1C(=O)NCCN1Cc1c(F)cccc1Cl (stereo not drawn)	1	4	7	-5
O=C(CCCOc1ccc(Cl)cc1Cl)Nc1ccncc1	80*	8	-1	10
COCC(Cc1ccccc1)NC(=O)Cn1cc(C)c(=O)[nH]c1=O (stereo not drawn)	x	-18	x	-9
O=C(NC12CC3CC(CC(C3)C1)C2)c1ccc(S(=O)(=O)N2CCOCC2)cc1	u	2	-22	-109*
O=C(Nc1nc(-c2ccccc2)cs1)c1ccc(N2CCOCC2)c([N+](=O)[O-])c1	4	-7	-6	5
CN(C[C@H](Cc1ccccc1)N(CCN(CCc1ccccc1)N=O)N=O)N=O	3	19	14	-200*
CCOc1ccc(NC(=O)CN2CCN(CC(=O)Nc3ccc(F)c(F)c3)CC2)cc1	4	-117*	4	-93*
NC(=S)N/N=C/c1ccc(-c2ccc([N+](=O)[O-])cc2)o1	-2	-7	22	-2
Cc1ccc(OCCSc2nc(NC(C)C)nc(NC(C)C)n2)cc1	0	-1	-7	-76*
CC(C)Cn1c(N)c(C(=O)COC(=O)c2cc(S(=O)(=O)N3CCOCC3)ccc2Br)c(=O)n(C)c1=O	x	-1	x	-6
CC(C)(C)OC(=O)[C@H](Cc1ccccc1)NC(=O)c1nc[nH]c1C(=O)N[C@@H](Cc1ccccc1)C(=O)OC(C)(C)C	14	-5	u	-70*
CCC1(c2ccc(OC)cc2)NC(=O)N(CC(=O)c2ccc3c(c2)OCCO3)C1=O (stereo not drawn)	5	-6	0	-11
COc1ccc(CN2CCC(Oc3cc(C(=O)NC4CC4)ccc3OC)CC2)c(O)c1	0	-109*	27	-94*
COc1ccc(-c2cc(-c3nc4ccccn4c3NCc3ccccc3)ccc2OC)cc1	x	-99*	x	-101*
O=C(NCCc1c[nH]c2ccccc12)c1ccc2c(c1)OCO2	3	-15	-7	-4
Cc1ccc(N2CCN(C(=O)N3CCOCC3)CC2)c(C)c1	83*	4	-8	u
CCn1c(=O)c(C(=O)CN(C)Cc2cccc(OC)c2OC)c(N)n(Cc2ccccc2)c1=O	1	2	5	0
CC[C@]1(C(=O)OC)[C@H]2C(=O)N(C)C(=O)[C@H]2[C@H]2CN=C(SCC3CC3)N21	x	0	x	0
CC(C)(C)c1ccc(/C=C/C(=O)Nc2cccnc2)cc1	101*	-10	-20	10
SMILES	TRPV1 ag	hERG WT inh	TRPV1 potentiator	KCNH2 3.1 block
CCc1nc2ccc(C(=O)N(C)CC(=O)Nc3ccc(F)c(F)c3F)cc2nc1CC	5	0	14	0
Cc1ccc2[nH]c(=O)c(CN(Cc3ccc4c(c3)OCO4)Cc3nnnn3C3CCCC3)cc2c1	17	-1	-5	-128*
CC/C(C)=N/Nc1cccc([N+](=O)[O-])c1	4	-8	1	-93*
CCOC(=O)c1c(NC(=O)c2cc3n(n2)C(C(F)(F)F)CC(c2cccs2)N3)sc(C)c1C (stereo not drawn)	1	-4	20	-78*
Cn1c(O)c(N=NC(=O)CNC(=O)/C=C/c2ccccc2)c2ccccc21	-10	6	10	-184*
O=C(Nc1ccc(F)cc1F)c1ccco1	-3	-6	6	-77*
Cc1cc(Br)c(NC(=O)CN2C(=O)NC3(CCOc4ccccc43)C2=O)c(Br)c1 (stereo not drawn)	x	-2	x	0
O=C1c2cccnc2C(Nc2ccc(Br)cc2)N1Cc1cccs1 (stereo not drawn)	84*	29	-27	3
O=[N+]([O-])c1ccc(CN2CCOCCOCCN(Cc3ccc([N+](=O)[O-])cc3)CCOCC2)cc1	3	-90*	-15	-115*
OCCC1CN(Cc2cccn2-c2ncccn2)CCN1Cc1ccc(F)cc1 (stereo not drawn)	2	14	-4	-35
O=C(NC1CCCCC1)N1CCC(c2nc3ccccc3[nH]2)CC1	-7	-4	8	11
COc1cccc(CN(CCC(C)C)S(=O)(=O)c2cc(Br)ccc2Br)c1	x	-9	x	6
CCCC[C@]12Cc3cc(OC)c(OC)cc3C(O1)C1=C(O2)C(=O)c2ccccc2C1=O	i	x	i	x
O=C(Cc1ccccc1)Nc1ccccc1N1CCN(c2ccccc2)CC1	u	0	-16	-70*
O=C(NCC(=O)N1CC=C(c2ccccc2)CC1)c1ccc(OC(F)F)cc1	x	35	x	-80*
O=C1NN(c2ccccc2)C(=O)C2C3C=CC(C4CC34)C12 (stereo not drawn)	-3	-147*	25	14
C[C@@H]1CN([C@H](C)CO)C(=O)CCCn2cc(nn2)CO[C@H]1CN(C)S(=O)(=O)c1ccc2ccccc2c1	x	-5	x	1
COc1ccc(-n2c(SCC(=O)Nc3cc(C)on3)nc3c(c2=O)SC(C)C3)cc1 (stereo not drawn)	x	-1	x	0
O=C1C[C@H](NC(=O)OCc2ccccc2)CO1	-2	2	7	9
CCC(C)Sc1cccc(-c2nc3cc(C)ccn3c2NCc2ccccc2)c1 (stereo not drawn)	93*	3	14	-41
CC(C)=C[C@H]1C[C@H](C)[C@H]2CC[C@H](C)c3c(O[C@@H]4OC[C@@H](O)[C@H](O)C4O)c(O)c(C)c1c32 (stereo partly drawn)	x	-4	x	29
CC(C(=O)Nc1ccc([N+](=O)[O-])cc1)N1CCN(C/C=C/c2ccccc2)CC1 (stereo not drawn)	18	-194*	-39	16
COc1ccc(CC(=O)N/N=C(\C)CC(=O)Nc2ccc(N(C)C)cc2)cc1	1	8	17	-11
O=C1NCC(Nc2ccccc2Cl)C(=O)N1 (stereo not drawn)	x	-2	x	5
COc1ccc(NC(=O)c2sc3nc(C)nc(N4CCN(c5ccccn5)CC4)c3c2C)cc1Cl	4	-78*	0	-114*
O=C(NCCC(=O)N1CCN(S(=O)(=O)c2ccccc2Cl)CC1)Nc1ccccc1	2	23	22	3
